Test results from ChEMBL document CHEMBL1961873, “Compounds: GSK PKIS; Assays: Nanosyn kinase panel” (2012).

How the values were obtained:
[1] = molecular target: Serine/threonine-protein kinase PAK 6 (Homo sapiens) (UniProt Q9NQU5); conditions: at 1 µM;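 also: values are mean percent inhibition of PAK6 kinase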
[2] = system: Tyrosine-protein kinase ABL1 (Homo sapiens), P00519 [E255K]; conditions: at 0.1 µM
[3] = system: Tyrosine-protein kinase ABL1 (Homo sapiens), P00519 [E255K]; conditions: at 1 µM
[4] = system: Tyrosine-protein kinase ABL1 (Homo sapiens), P00519 [H396P]; conditions: at 0.1 µM
[5] = system: Tyrosine-protein kinase ABL1 (Homo sapiens), P00519 [H396P]; conditions: at 1 µM
[6] = system: Tyrosine-protein kinase ABL1 (Homo sapiens), P00519 [M351T]; conditions: at 0.1 µM
[7] = system: Tyrosine-protein kinase ABL1 (Homo sapiens), P00519 [M351T]; conditions: at 1 µM
[8] = system: Tyrosine-protein kinase ABL1 (Homo sapiens), P00519 [Q252H]; conditions: at 0.1 µM
[9] = system: Tyrosine-protein kinase ABL1 (Homo sapiens), P00519 [Q252H]; conditions: at 1 µM
[10] = system: Tyrosine-protein kinase ABL1 (Homo sapiens), P00519 [T315I]; conditions: at 0.1 µM
[11] = system: Tyrosine-protein kinase ABL1 (Homo sapiens), P00519 [T315I]; conditions: at 1 µM
[12] = system: Tyrosine-protein kinase ABL1 (Homo sapiens), P00519 [Y253F]; conditions: at 0.1 µM
[13] = system: Tyrosine-protein kinase ABL1 (Homo sapiens), P00519 [Y253F]; conditions: at 1 µM
[14] = molecular target: Tyrosine-protein kinase ABL1 (Homo sapiens) (UniProt P00519); conditions: at 0.1 µM
[15] = molecular target: Tyrosine-protein kinase ABL1 (Homo sapiens) (UniProt P00519); conditions: at 1 µM
[16] = molecular target: ALK tyrosine kinase receptor (Homo sapiens) (UniProt Q9UM73); conditions: at 0.1 µM
Sequence of ALK tyrosine kinase receptor (Homo sapiens) (Q9UM73 19-1620 limits assumed): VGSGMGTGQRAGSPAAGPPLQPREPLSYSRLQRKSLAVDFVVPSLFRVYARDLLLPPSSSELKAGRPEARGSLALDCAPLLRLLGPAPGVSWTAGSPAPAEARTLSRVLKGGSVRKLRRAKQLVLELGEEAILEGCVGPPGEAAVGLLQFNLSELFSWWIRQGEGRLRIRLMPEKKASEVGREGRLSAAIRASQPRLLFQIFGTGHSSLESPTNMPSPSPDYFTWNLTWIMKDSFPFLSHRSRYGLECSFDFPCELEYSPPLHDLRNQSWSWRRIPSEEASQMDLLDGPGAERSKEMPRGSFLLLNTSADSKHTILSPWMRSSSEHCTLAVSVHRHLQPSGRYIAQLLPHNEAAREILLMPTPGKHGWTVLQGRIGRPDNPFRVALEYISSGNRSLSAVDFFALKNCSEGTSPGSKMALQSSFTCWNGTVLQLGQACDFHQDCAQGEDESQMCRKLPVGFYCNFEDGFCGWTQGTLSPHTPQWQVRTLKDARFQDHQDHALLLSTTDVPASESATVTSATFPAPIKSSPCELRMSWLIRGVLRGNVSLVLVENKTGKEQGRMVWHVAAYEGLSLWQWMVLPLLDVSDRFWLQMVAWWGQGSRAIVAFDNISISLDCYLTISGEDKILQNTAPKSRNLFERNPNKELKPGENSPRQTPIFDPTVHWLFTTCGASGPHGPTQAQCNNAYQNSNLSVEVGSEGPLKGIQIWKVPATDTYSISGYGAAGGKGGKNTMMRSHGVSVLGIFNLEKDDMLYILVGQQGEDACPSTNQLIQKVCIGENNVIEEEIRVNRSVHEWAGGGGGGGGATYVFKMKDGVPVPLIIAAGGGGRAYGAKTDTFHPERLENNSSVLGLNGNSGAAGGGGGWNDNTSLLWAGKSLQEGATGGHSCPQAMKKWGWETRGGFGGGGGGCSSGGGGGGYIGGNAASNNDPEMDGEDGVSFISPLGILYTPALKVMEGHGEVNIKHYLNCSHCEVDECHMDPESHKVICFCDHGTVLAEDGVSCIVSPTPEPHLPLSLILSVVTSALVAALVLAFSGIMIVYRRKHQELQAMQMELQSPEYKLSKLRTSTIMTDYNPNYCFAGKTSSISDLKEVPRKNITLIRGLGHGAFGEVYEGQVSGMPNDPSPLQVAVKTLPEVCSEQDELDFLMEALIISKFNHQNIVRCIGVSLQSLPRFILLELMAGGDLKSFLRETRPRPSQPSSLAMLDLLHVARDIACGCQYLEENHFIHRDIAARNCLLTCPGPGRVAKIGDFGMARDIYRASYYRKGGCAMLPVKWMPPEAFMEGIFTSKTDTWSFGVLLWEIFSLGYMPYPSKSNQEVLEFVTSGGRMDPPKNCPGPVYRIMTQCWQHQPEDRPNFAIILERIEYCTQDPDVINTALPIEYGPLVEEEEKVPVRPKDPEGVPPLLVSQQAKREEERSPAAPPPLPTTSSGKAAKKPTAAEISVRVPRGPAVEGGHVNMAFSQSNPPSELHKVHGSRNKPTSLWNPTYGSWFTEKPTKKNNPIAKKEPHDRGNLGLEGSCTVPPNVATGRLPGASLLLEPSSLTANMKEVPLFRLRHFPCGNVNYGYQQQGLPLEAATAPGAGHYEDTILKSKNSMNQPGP

[17] = molecular target: ALK tyrosine kinase receptor (Homo sapiens) (UniProt Q9UM73); conditions: at 1 µM
[18] = molecular target: Tyrosine-protein kinase ABL2 (Homo sapiens) (UniProt P42684); conditions: at 0.1 µM
Sequence of Tyrosine-protein kinase ABL2 (Homo sapiens) (P42684 whole entry): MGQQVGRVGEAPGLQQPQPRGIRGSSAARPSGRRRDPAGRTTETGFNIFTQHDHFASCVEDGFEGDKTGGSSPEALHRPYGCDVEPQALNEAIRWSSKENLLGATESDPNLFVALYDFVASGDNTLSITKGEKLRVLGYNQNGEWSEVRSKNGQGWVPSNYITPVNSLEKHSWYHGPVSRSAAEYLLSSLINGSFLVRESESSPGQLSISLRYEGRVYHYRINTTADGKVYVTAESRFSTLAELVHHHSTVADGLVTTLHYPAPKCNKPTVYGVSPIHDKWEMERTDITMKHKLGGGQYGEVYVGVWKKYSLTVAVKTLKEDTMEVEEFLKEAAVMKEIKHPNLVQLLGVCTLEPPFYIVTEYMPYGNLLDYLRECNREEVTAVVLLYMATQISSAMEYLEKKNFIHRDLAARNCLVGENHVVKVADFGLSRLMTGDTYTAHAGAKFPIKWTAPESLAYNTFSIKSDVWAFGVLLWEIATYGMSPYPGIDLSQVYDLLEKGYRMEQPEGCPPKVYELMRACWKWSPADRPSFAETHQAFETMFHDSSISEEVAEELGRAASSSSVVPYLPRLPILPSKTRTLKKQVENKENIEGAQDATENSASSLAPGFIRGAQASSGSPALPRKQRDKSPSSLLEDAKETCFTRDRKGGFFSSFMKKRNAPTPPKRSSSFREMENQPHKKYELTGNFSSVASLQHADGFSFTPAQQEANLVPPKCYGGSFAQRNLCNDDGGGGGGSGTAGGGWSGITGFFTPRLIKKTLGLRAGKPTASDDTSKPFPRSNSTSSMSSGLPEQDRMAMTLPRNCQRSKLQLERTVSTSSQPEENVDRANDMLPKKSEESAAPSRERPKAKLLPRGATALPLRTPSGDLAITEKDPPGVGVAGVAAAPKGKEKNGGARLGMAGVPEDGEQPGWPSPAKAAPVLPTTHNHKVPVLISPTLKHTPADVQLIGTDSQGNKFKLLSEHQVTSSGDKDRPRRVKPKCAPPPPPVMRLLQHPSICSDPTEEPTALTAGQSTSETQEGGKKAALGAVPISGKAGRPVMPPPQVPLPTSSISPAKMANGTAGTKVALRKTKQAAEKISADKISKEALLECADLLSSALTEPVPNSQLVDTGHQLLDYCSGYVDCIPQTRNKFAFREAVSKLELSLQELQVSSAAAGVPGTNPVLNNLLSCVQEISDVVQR

[19] = molecular target: Tyrosine-protein kinase ABL2 (Homo sapiens) (UniProt P42684); conditions: at 1 µM
[20] = molecular target: Tyrosine-protein kinase receptor UFO (Homo sapiens) (UniProt P30530); conditions: at 0.1 µM;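 also: values are mean percent inhibition of AXL from the GSK PKIS screen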
Sequence of Tyrosine-protein kinase receptor UFO (Homo sapiens) (P30530 whole entry): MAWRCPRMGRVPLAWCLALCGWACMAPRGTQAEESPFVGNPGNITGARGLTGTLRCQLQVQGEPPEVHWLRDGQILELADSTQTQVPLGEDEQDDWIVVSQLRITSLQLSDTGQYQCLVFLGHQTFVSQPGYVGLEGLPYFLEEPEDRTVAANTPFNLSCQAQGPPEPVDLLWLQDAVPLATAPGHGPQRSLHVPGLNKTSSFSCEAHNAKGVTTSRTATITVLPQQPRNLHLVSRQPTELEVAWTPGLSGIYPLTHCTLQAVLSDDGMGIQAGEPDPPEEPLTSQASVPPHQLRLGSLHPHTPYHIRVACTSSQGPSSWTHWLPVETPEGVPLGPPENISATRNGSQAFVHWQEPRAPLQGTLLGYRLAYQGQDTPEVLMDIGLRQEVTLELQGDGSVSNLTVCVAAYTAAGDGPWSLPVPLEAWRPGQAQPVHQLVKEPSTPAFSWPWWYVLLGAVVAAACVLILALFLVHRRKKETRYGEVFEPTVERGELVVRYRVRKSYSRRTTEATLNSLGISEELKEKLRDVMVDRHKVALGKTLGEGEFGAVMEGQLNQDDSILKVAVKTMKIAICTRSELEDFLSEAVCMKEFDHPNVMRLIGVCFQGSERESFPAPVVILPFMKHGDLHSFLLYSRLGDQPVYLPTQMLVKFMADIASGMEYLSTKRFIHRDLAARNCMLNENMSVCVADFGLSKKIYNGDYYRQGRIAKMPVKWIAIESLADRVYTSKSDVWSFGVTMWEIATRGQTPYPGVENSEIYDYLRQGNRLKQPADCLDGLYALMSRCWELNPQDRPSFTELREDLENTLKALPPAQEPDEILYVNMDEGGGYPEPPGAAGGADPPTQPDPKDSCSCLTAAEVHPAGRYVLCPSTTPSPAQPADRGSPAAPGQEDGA

Sequence of Serine/threonine-protein kinase PAK 6 (Homo sapiens) (Q9NQU5 whole entry, looked up): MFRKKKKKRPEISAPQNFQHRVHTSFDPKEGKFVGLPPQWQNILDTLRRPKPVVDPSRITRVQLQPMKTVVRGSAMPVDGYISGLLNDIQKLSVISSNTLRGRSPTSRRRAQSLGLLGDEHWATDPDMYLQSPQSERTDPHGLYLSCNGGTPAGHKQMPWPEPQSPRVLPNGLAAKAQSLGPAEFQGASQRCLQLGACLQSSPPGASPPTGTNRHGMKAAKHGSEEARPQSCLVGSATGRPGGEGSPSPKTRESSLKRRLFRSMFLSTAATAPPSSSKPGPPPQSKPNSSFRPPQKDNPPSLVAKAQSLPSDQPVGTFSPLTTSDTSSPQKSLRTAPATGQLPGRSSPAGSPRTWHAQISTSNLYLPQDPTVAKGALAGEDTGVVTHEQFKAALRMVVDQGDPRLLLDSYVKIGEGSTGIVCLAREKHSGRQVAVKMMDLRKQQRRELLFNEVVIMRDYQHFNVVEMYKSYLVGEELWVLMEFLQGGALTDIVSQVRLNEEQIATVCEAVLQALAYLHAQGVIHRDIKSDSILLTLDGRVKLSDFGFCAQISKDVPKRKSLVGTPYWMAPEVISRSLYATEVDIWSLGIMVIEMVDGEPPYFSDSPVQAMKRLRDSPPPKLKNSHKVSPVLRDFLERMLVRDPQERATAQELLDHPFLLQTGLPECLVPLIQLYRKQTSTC

SMILES | inhibition [1] [%] | inhibition [2] [%] | inhibition [3] [%] | inhibition [4] [%] | inhibition [5] [%] | inhibition [6] [%] | inhibition [7] [%] | inhibition [8] [%] | inhibition [9] [%] | inhibition [10] [%] | inhibition [11] [%] | inhibition [12] [%] | inhibition [13] [%] | inhibition [14] [%] | inhibition [15] [%] | inhibition [16] [%] | inhibition [17] [%] | inhibition [18] [%] | inhibition [19] [%] | inhibition [20] [%]
NS(=O)(=O)c1ccc(N/N=C2\C(=O)Nc3ccc4ncccc4c32)cc1 | 1.45 | 7.3 | 39.2 | 8.88 | 47.7 | 9.67 | 48.9 | 13.3 | 52.4 | 8.91 | 47.1 | 11.6 | 49.8 | 9.91 | 50.2 | 3.06 | 16.1 | 4.85 | 33.7 | 0.46
COc1cccc(-c2c[nH]c3c(N/N=C/c4ccncc4)ncnc23)c1 | -1.79 | 65 | 91.1 | 76.2 | 93.6 | 76.5 | 92.5 | 79.8 | 92.6 | 11.8 | 57.7 | 73 | 93.2 | 57.6 | 81.7 | 0.85 | 1.19 | 41.8 | 78.6 | -2.43
CN(C)CCOc1ccc(-c2nc(-c3ccncc3)c(-c3ccc4c(c3)CC/C4=N\O)[nH]2)cc1 | 9.98 | 4.28 | 17.5 | 8.42 | 34.1 | 6.36 | 30.4 | 10.1 | 45.1 | 8.51 | 41.9 | 10.2 | 40.1 | 6.41 | 40.7 | 2.17 | 8.67 | 4.57 | 19.4 | -2.86
COc1cc(/C=N/Nc2ncnc3[nH]ncc23)ccc1O | 4.44 | 36.5 | 83.4 | 45.9 | 87.6 | 42.9 | 87.9 | 47.9 | 88.3 | 8.14 | 47.4 | 52.5 | 87.3 | 35.1 | 78.9 | 1.72 | 8.84 | 15.6 | 65.7 | -3.29
COc1cc2ncn(-c3cc(OCc4ccccc4C(F)(F)F)c(C(=O)N(C)C)s3)c2cc1OC | -4.14 | 1.36 | 9.93 | 2.27 | 16.3 | 1.09 | 14.9 | 2.35 | 13.2 | -0.89 | 1.37 | 1.14 | 17.4 | 2.99 | 18.7 | 0.27 | 0.78 | 4.85 | 11.8 | -0.33
COc1ccc(-c2oc3ncnc(N)c3c2-c2ccc(NC(=O)Nc3cc(C(F)(F)F)ccc3F)cc2)cc1 | 11 | 3.15 | 22.9 | 10.3 | 58.2 | 34.6 | 76.4 | 33.6 | 76.2 | 21.9 | 64.3 | 9.77 | 54.4 | 7.54 | 52.3 | 2.32 | 8.5 | 13.6 | 68.1 | 21.3
NS(=O)(=O)c1ccc(Nc2ncc(-c3ccccc3)o2)cc1 | 8.68 | 4.6 | 17.8 | 8.3 | 39.3 | 3.46 | 40.1 | 4.58 | 28.1 | 3.72 | 17.9 | 5.61 | 26.6 | 5.37 | 37.9 | 1.53 | 6.29 | 4.93 | 42 | -5.59
CCn1c(-c2nonc2N)nc2cnc(Oc3cccc(NC(=O)c4ccc(N(C)C)cc4)c3)cc21 | -2.65 | 0.6 | 9.02 | 0.27 | 1.9 | -1.02 | 4.81 | 2.14 | 1.78 | 1.38 | 1.03 | 2.77 | 6.27 | 1.77 | 3.99 | 0.57 | 1.96 | 2.48 | 2.42 | -3.9
CNC(=O)c1cncc(/C=C/c2ccccc2Cl)c1 | 3.32 | -0.16 | 14.2 | 2.14 | 24.1 | 3.34 | 20 | 1.38 | 17.3 | 0.79 | 8.51 | 3.01 | 27 | 7.06 | 33.6 | 0.91 | 0.92 | 4.13 | 21.1 | 4.02
CS(=O)(=O)CCNCc1ccc(-c2ccc3ncnc(Nc4ccc(OCc5ccccc5)c(C(F)(F)F)c4)c3c2)o1 | -6.97 | 3.5 | 2.71 | 4.04 | 4.48 | 0.91 | 0.91 | 2.84 | 2.08 | 2.59 | 2.46 | 4.02 | 3.49 | 5.33 | 5.35 | 4.27 | 4.07 | 4.59 | 4.76 | -6
CCn1cc(-c2ccnc3[nH]ccc23)c(-c2cccc(NC(=O)Nc3ccc(OCc4ccccc4)cc3)c2)n1 | 3.29 | 1.22 | -1.34 | 1.15 | 3.55 | 1.36 | 3.02 | 0.71 | 2.72 | -0.6 | -0.74 | 0.58 | 0.94 | 1.03 | 2.88 | 0.6 | 0.71 | 0.39 | 6.44 | 0.7
COc1cc(Nc2nccc(Nc3ccc4c(C)n[nH]c4c3)n2)cc(OC)c1OC | -1.27 | 18.5 | 67.2 | 30.1 | 78.3 | 28.9 | 75.6 | 24.5 | 72.7 | 1.65 | 14.3 | 37.6 | 83.6 | 20.3 | 69.7 | 5.55 | 39.3 | 18.4 | 69.9 | 0.91
COC(=O)c1sc(-n2cnc3cc(OC)c(OC)cc32)cc1OCc1ccccc1C(F)(F)F | 0.71 | 6.91 | 22.7 | 5.82 | 18.2 | 4.03 | 16.2 | 6.05 | 18.9 | 2.67 | 4.91 | 6.46 | 21.6 | 3.86 | 12.3 | 3.59 | 12.4 | 3.44 | 5.92 | -8.88
COc1ccc2c(-c3ccnc(Nc4cccc(OC(F)(F)F)c4)n3)cnn2n1 | 6.82 | 3.39 | 4.4 | 3.04 | 15.7 | 1.37 | 11.9 | 4.44 | 9.67 | 0.99 | 6.33 | 4.09 | 8.45 | 4.8 | 17 | 2.4 | 5.73 | 4.05 | 19.1 | -4.17
